Compounds with a hit are over-represented: about 32% of the library has one in this group of screens.
CYP2C9 inh = inhibitors of human CYP2C9; CYP2C9 Supersomes, luciferin-H conversion, luminescence; inhibition, % at 5 µM; 20% of 96,000 active;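 active = blocking of liver enzyme CYP2C9 beyond about 50% at 5 µM, limit read from the data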
Target sequence (P11712 whole entry, looked up): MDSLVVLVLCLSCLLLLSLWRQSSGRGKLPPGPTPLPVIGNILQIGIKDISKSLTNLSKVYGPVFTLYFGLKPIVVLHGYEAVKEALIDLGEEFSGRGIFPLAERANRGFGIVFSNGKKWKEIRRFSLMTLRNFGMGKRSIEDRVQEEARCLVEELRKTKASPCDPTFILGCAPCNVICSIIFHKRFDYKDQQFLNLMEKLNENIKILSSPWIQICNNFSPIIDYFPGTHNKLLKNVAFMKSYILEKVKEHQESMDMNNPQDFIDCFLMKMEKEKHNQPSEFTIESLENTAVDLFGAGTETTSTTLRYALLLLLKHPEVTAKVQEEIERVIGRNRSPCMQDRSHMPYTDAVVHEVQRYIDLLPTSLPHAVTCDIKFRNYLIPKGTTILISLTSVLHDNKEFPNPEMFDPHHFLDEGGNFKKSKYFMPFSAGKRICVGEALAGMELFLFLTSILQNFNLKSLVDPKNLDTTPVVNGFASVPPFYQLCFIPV
PostGolgi yeast = growth inhibition of a yeast mutant, post-Golgi transport screen; inhibition, % at 10 µM; 0.9% of 98,000 active; post-Golgi transport phenotypic cell assay;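 note: yeast cells grown in 1536-well plates; yeast grown about 18 h at 30C before absorbance read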
CYP2C19 activ = increases human CYP2C19 enzyme activity; 96,000 tested, under 10 active; AID 1025; activation factor at 5 µM; P33261; recombinant CYP2C19, luciferin-H EGE luminescence; hits give high values; 0 = fully inhibited enzyme, 1 = untreated enzyme;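 active = activation factor of at least 2 at 5 µM in the primary screen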
CYP2C19 inhib = human CYP2C19 inhibition; AID 778; CYP2C19 Supersomes, luciferin-H EGE luminescence, 30 min; 21% of 96,000 active; inhibition, % at 5 µM;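 active = CYP2C19 inhibition above a set limit at 5 µM in the primary screen, cut at about 50% in these data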
PostGolgi ctrl = growth of the yeast control strain, post-Golgi counter-screen. efflux-deficient yeast background strain, growth absorbance A615, 16 h. inhibition, % at 10 µM. 5% of 98,000 active
CYP2C9 activ = CYP2C9 (human) activation; P11712; recombinant CYP2C9, luciferin-H conversion, luminescence; hits give high values; factor 1 = untreated enzyme, 0 = blocked; activation factor at 5 µM; 1.4% of 96,000 active; AID 1024;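 active = activation factor of 2 or more for CYP2C9 at a 5 µM dose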
Of the large screens only hits and unclear results are named; the others gave an inactive call. Cut-off read from the data, not from the text of the source, unless noted: active = inhibition above about 30%; inactive = the rest.

COC(=O)c1sc2nc(-c3ccccc3)c3c(c2c1N)CCCC3	none
O=c1cccccc1NCc1ccccc1	none
O=C(CCN1C(=O)C2CC=C(Cl)CC2C1=O)N1CCCCC1 (stereo not given)	none
O=C(CSc1ncc(-c2ccccc2)n1C1CCCC1)N1CCc2ccccc21	CYP2C9 inh 50.6, CYP2C19 inhib 65.0
Cn1c(=O)c2c(nc(SC3C(=O)CC(C)(C)CC3=O)n2C)n(C)c1=O	none (no result: PostGolgi yeast, PostGolgi ctrl)
CCN(CC)CCN=C1CCCc2ccccc2N1	none
O=C(CCN1CCN(c2ccccc2)CC1)Nc1nccs1	none
COCC(=O)Nc1ccc(C(C)C)cc1	none
Cc1cccc2nc(C(F)(F)F)nc(=O)n12	none
Cn1c2ccc(F)cc2c2ncn(Cc3ccco3)c(=O)c21	CYP2C9 inh 61.1, CYP2C19 inhib 50.7
Cc1ccc(N2CCN(/N=C/c3sccc3C)CC2)cc1	CYP2C9 activ 2.8
O=C(COc1ccc(S(=O)(=O)N2CCc3ccccc32)cc1Cl)NCc1ccccn1	CYP2C9 inh 94.5, CYP2C19 inhib 93.9
CCN(CC)c1ccc(NS(=O)(=O)c2ccc3c(c2)oc(=O)n3C)c(C)c1	CYP2C9 inh 53, CYP2C19 inhib 84
O=C(CSc1nnnn1C1CCCCC1)N1CCc2ccccc21	none
N#Cc1cc(N)ccc1Sc1ccc(Cl)cc1	PostGolgi ctrl 53
COc1ccc(C2=Nn3c(nnc3-c3ccccc3)SC2)cc1OC	CYP2C19 inhib 72
O=C(Nc1ccc(-c2nc3ccccc3o2)cc1)C1CCCO1 (stereo not given)	none
CCc1nnc(NC(=O)C2CCCN(S(=O)(=O)c3ccccc3)C2)s1 (stereo not given)	CYP2C19 inhib 64
COc1cc(Cl)c(C)cc1NC(=O)CCCN1C(=O)CCC1=O	none
N#CC1=C(N)OC2=C(C(=O)CCC2)C1c1ccncc1 (stereo not given)	none
O=C(Nc1ccccc1)NC1CC2CCC(C1)N2Cc1nnnn1Cc1ccc2c(c1)OCO2 (stereo not given)	none
COC(=O)C(NC(C)=O)(Nc1nc(C)cs1)C(F)(F)F (stereo not given)	none
Cn1c(=O)n(Cc2ccccc2F)c2ccccc21	CYP2C19 inhib 70.4
CCN(CC)C(=O)c1sc(NC(=O)c2ccoc2C)c(C(=O)OC)c1C	none
CCC1CCCCN1C(=O)CSc1nc2ccsc2c(=O)n1Cc1ccccc1 (stereo not given)	CYP2C9 inh 70, CYP2C19 inhib 50
COC1(OC)N=C(N)C2(C#N)C(c3ccc(F)cc3)C12C#N (stereo not given)	CYP2C19 inhib 51.7
O=C(NC1CCCCC1)c1cccc(Cn2cc(Cl)cn2)c1	none
CCOc1ccc(S(=O)(=O)N(CC(=O)O)c2ccc(C)cc2)cc1	none
CN(C)C(=O)N1CCC(C(=O)NCc2cccs2)CC1	none
Cc1occc1C(=O)NCc1ccccc1F	CYP2C9 inh 51
O=C(NCC1(c2ccccc2)CCOCC1)c1ccc(Br)o1	CYP2C19 inhib 72
O=C(CSC1=NCCS1)N1CCc2ccccc21	CYP2C9 inh 63
Cc1ccc(/C=N/N2CCN(Cc3ccc(Cl)cc3)CC2)o1	CYP2C9 inh 63, CYP2C19 inhib 68
O=C(CCn1cnc2ccccc2c1=O)Nc1cccc(Cl)c1	none
Cc1csc(NC(=O)CSc2nnc(-c3ccoc3C)n2CCc2ccccc2)n1	CYP2C9 inh 57
COc1ccccc1NC(=O)Cn1nc(C(F)(F)F)c2c1CCCC2	none
CCOC(=O)N1CCN(C(=O)CSc2nc3ccccc3c(=O)n2-c2ccccc2)CC1	CYP2C9 inh 98, CYP2C19 inhib 56
Cc1sc2nc(C3CC3)nc(SCC(=O)NCc3ccco3)c2c1C	CYP2C19 inhib 84
COc1cc(C(=O)Oc2c(CN3CCOCC3)cc(Cl)c3cccnc23)cc(OC)c1OC	CYP2C19 inhib 66
COc1cc(S(=O)(=O)NCC2CCCO2)ccc1Br (stereo not given)	CYP2C9 activ 2.6
CCOC(=O)c1ccc(N2C(=O)CC(N3CCC(Nc4ccc(F)cc4)CC3)C2=O)cc1 (stereo not given)	none
Cc1ccc(CC(=O)NCCCc2ccccc2)cc1	CYP2C9 inh 85, CYP2C19 inhib 79
COc1cnc(SCc2ccc(Cl)cc2)nc1Cl	none
COc1cc(NC(=O)Nc2ccccc2OC)c(OC)cc1NC(=O)CN1CCCCC1	none
O=C(O)c1ccc(CSCc2c(F)cccc2Cl)o1	none
CC(=O)Oc1ccc2oc(=O)c3c(c2c1)CCCN3C(=O)CN1CCN(c2ncccn2)CC1	none
O=C(CN1CCN(c2ccccc2)CC1)c1ccc2cc[nH]c2c1	none
CCC(=O)NCCc1nc2ccccc2n1Cc1ccc(C)cc1	none
CCCc1ccc(OCCNC(=O)CC)cc1	CYP2C19 inhib 56
CCOc1ccccc1NS(=O)(=O)c1cccs1	CYP2C19 inhib 78, CYP2C9 activ 2.6
Cc1occc1-c1nnc(SCC(=O)N(C)CCC#N)n1N	none
Nn1c(COc2ccccc2)nc2ccccc2c1=O	CYP2C19 inhib 52
COCC(C)n1c(SCC(=O)N2CCCCC2)nc2ccccc2c1=O (stereo not given)	CYP2C9 inh 54
O=C(CSc1nc2ccc(Cl)cc2[nH]1)NCc1ccco1	CYP2C9 inh 51.2
CCC(C)NS(=O)(=O)c1ccc(S(=O)(=O)N(CC(=O)Nc2ccccc2)Cc2ccco2)cc1 (stereo not given)	none
COc1ccccc1NC(=O)C1=C(C)NC(=O)NC1c1cccc(OC)c1OC (stereo not given)	none
CCc1ccc(NCCC(=O)c2ccc(Br)cc2)cc1	CYP2C9 inh 50.5, CYP2C19 inhib 86.3
COc1ccc2c(c1)[nH]c1c(=O)n(CCCn3ccnc3)cnc12	CYP2C9 inh 64.2
N#Cc1cccc(NC(=O)Nc2cccs2)c1	CYP2C9 inh 84
Cc1c(Cl)cccc1-n1c(SCC(=O)NCc2ccccc2Cl)nnc1-c1ccncc1	CYP2C9 inh 81, CYP2C19 inhib 94
Nc1c(C(=O)NCc2ccc(Cl)cc2)sc2nc3c(c(C(F)(F)F)c12)CCC3	CYP2C9 inh 61
Cc1cc(-c2ccccc2)nc(N2CCC(C(=O)NC(C)C)CC2)n1	none
O=C(O)CCCNS(=O)(=O)c1cccc2nsnc12	none
CCOc1ccc(OCC)c(-c2c(=O)n(OCc3ccccc3C(=O)OC)c3ccccc3[n+]2[O-])c1	none
CCn1c(=O)c(C(=O)CN(C)Cc2cccc(OC)c2OC)c(N)n(Cc2ccccc2)c1=O	CYP2C19 inhib 67.4
O=C(CSc1nccn1-c1ccccc1)N1CCc2ccccc21	CYP2C19 inhib 96.5
Cn1c(=O)oc2cc(S(=O)(=O)N3CCCC(C(=O)Nc4ccccn4)C3)ccc21 (stereo not given)	none
